Out of some 62,000 compounds screened, about 100 (0.2%) were called active. The full list was thinned out, with actives kept by preference. A number with no mark means an inactive call. Rule as the data show it: active = inhibition above about 20%; inactive = the rest.

For this test, the target named is DNA-directed RNA polymerase subunit beta (Escherichia coli (strain K12)) (UniProt P0A8V2). Nature of the test: E. coli RNAP inhibitors, biochemical (AID 559).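 Also: 0% = enzyme without compound and 100% = no enzyme blank.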 Particulars: fluorescence transcription assay, hits give high values,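 tested at 10 µM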.
Chain of DNA-directed RNA polymerase subunit beta (Escherichia coli (strain K12)) (P0A8V2 whole entry, looked up): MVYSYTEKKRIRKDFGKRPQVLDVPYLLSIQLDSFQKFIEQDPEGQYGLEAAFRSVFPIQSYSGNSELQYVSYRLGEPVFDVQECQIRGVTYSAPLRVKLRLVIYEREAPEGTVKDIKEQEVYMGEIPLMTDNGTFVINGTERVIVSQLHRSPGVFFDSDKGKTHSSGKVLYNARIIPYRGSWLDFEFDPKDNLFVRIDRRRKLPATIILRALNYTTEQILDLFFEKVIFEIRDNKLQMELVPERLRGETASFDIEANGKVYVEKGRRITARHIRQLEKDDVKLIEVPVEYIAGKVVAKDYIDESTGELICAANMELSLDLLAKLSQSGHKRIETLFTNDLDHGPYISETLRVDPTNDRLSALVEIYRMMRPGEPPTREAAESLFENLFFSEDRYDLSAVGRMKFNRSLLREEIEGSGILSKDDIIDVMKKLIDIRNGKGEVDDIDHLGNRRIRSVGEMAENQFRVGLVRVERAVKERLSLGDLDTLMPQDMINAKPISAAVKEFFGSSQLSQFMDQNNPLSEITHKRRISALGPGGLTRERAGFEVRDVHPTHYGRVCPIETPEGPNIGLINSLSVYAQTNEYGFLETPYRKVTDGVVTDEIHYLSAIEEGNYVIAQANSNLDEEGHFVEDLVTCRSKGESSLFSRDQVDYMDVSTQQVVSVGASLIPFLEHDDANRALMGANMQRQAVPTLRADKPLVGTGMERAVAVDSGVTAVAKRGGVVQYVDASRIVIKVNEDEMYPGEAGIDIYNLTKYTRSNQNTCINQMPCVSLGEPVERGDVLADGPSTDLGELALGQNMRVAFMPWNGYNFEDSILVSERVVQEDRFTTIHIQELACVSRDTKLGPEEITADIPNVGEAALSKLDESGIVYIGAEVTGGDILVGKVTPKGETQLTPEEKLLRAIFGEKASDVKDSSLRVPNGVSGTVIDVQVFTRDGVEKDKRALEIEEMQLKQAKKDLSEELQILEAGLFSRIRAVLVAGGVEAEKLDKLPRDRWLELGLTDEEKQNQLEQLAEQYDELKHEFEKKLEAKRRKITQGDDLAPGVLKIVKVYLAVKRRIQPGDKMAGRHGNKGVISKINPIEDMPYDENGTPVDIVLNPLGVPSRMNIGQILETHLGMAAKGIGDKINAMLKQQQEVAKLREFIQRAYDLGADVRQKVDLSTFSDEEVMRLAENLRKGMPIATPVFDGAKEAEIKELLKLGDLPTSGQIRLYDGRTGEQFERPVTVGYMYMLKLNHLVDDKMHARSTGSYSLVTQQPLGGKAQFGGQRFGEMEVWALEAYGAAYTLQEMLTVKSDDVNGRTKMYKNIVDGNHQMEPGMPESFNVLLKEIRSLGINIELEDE
Consider `CC(C)NS(=O)(=O)c1ccc(NC(=O)c2cccnc2)cc1`, for which the inhibition was 4.79%.

Turning to `O=C1CCC(Cc2ccccc2)N1` (configuration not stated), the inhibition is 6.1%.

With `CC1CCCN(c2ccc(C(=O)NCCc3ccccc3)cn2)C1` (configuration not stated), the inhibition was 9.14%.

For `CCOc1ccc(NS(=O)(=O)c2ccc(OCC(=O)NCCCOC)cc2)cc1`, the inhibition is 0.48%.

In the case of `C=CCOc1ccc(C2/C(=C(\O)c3c(C)[nH]c(C(=O)OC)c3C)C(=O)C(=O)N2CCN(C)C)cc1` (configuration not stated), the inhibition was -5.38%.

On to `CCOc1ccc(CNC(=O)C2CC(=O)N(C3CCCC3)C2)cc1OC` (configuration not stated), for which the inhibition is -2.47%.

In the case of `Cn1c2c(c(=O)n(C)c1=O)C1c3ccccc3OCC1C(C)(C)O2` (configuration not stated), the inhibition is 11.7%.

As for `COC(=O)c1ccc(NC(=O)CSc2nnc(CNc3ccc(OC)cc3)n2C)cc1`, the inhibition was 1.56%.

As for `C[C@H](NC(=O)OC(C)(C)C)c1nnc(SCC(N)=O)o1`, the inhibition was -0.35%.

For the compound `Cc1ccccc1-n1c(SCC(=O)NCc2cccs2)nnc1-c1ccncc1`, the inhibition is -3.22%.

With `CCOc1cc(-c2nc3cc(C)ccn3c2NCC2CCCO2)ccc1O` (configuration not stated), the inhibition is 6.06%.

With `c1ccc(CCc2nc(-c3ccncc3)no2)cc1`, the inhibition was 8.17%.

Turning to `CCOC(=O)c1ccc(NC(=O)CSc2ncccn2)cc1`, the inhibition was 18.1%.

`CCCCOc1ccc(NC(=O)CSCC(=O)OCC)cc1`: the inhibition was 20.6% (active).

As for `CC(=O)c1cccc(NC(=O)N2CCCC2C(=O)NCCC(C)C)c1` (configuration not stated), the inhibition is 6.83%.

As for `O=C(Cn1nc(C(F)(F)F)c2c1CCC2)NCc1ccc(F)cc1`, the inhibition was -0.7%.

Take `O=C(CSc1n[nH]c(-c2cccnc2)n1)Nc1ccnc2ccccc12`: the inhibition was 11.1%.

On to `CC(C)(C)c1ccc(C(=O)CSc2ncn[nH]2)cc1`, for which the inhibition was 5.03%.

In the case of `Cc1csc(NC(=O)NC2(C(F)(F)F)Oc3ccccc3O2)n1`, the inhibition is 30.9% (active).

On to `Cn1c(=O)n(C)c2cc(S(=O)(=O)N3CCCc4ccccc43)ccc21`, for which the inhibition is 0.45%.

Take `Cc1cc(C(=O)COC(=O)CCCN2C(=O)c3ccccc3C2=O)c(C)n1C`: the inhibition is 4.5%.

For `CC(C)[C@H](NC(=O)Nc1ccc(S(N)(=O)=O)cc1)C(=O)O`, the inhibition was 3.2%.

With `CCC(C(=O)N1CCOCC1)n1c(C(=O)OC)cc2occc21` (configuration not stated), the inhibition is -1.1%.

With `Cc1cc(C)nc(NC2=NCC(=O)N2c2ccc(Cl)cc2)n1`, the inhibition was 9.3%.

As to `CCOc1ccc(NC(=O)CC2NCCNC2=O)cc1` (configuration not stated), the inhibition is 10.3%.

For `COc1ccc(-n2nnc3c(=O)n(CC(=O)OCc4ccccc4)cnc32)cc1`, the inhibition is 1.78%.

For the compound `O=C(NCc1cccs1)C1CCN(S(=O)(=O)c2ccc3c(c2)OCCO3)CC1`, the inhibition is 7.85%.

In general, inhibition refers to the drop in the measured response relative to a control, in per cent.

The values are drawn from PubChem BioAssay AID559 (PCMD, 2006).
